We go through 61 compounds from PubChem BioAssay AID1347418 (Sanford-Burnham Center for Chemical Genomics, 2020).

Among all 1,300 compounds or so, about 750 (58%) were called active. Some of the results follow. A number with no mark means an inactive call.

The assay deals with Sulfhydryl oxidase 1 (Homo sapiens) (UniProt O00391). The experiment in a line: inhibition of human sulfhydryl oxidase QSOX1 – biochemical, ROS-Glo H2O2 luminescence, HTS, primary screen (AID 1347418). Conditions: recombinant QSOX1, ROS-Glo H2O2 luminescence; at 12.5 µM; active compounds read high; active = any value above zero.
Chain of Sulfhydryl oxidase 1 (Homo sapiens) (O00391 whole entry, looked up): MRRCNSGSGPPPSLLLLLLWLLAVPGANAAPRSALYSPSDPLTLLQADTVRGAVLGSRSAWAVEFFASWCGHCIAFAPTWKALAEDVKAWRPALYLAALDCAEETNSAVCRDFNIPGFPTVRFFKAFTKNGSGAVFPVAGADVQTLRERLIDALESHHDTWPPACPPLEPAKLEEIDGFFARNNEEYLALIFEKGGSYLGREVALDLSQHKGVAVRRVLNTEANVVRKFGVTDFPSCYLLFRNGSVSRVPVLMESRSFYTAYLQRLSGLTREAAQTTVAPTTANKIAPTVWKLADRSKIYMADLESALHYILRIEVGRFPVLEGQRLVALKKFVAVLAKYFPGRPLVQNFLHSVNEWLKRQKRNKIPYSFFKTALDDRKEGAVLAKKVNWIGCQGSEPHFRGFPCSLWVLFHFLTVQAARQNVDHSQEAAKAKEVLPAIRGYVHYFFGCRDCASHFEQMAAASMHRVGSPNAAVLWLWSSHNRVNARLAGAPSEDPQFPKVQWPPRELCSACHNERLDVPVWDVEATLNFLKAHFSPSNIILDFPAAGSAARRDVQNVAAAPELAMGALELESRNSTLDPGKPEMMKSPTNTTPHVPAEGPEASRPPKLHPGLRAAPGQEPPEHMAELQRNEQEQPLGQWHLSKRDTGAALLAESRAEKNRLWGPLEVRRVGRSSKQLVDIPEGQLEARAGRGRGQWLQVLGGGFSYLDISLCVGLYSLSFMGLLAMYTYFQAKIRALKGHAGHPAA
With `Cn1c(=O)c2[nH]cnc2n(C)c1=O`, the inhibition (commonly the relative decrease from the control value, in per cent) is 2.2% (active).

Regarding `CC1=C(C(=O)O)N2C(=O)[C@@H](NC(=O)C(N)c3ccccc3)[C@H]2SC1` (stereo partly specified), the inhibition was 2.2% (active). For the compound `CSC(N)=NCCC[C@H](N)C(=O)O`, the inhibition is 1.7% (active).

In the case of `CCN(CC)C(C)CN1c2ccccc2Sc2ccccc21` (stereo unspecified), the inhibition is 50.6% (active). Next, `COC(=O)C(C)(N)Cc1ccc(O)cc1` (stereo unspecified): -0.8%; `c1ccc(C2CN3CCSC3=N2)cc1` (stereo unspecified): 0.3% (active); `O=Nc1c(-c2c(O)[nH]c3ccccc23)[nH]c2ccccc12`: 42.8% (active). Regarding `N[C@H](C(=O)O)[C@H](Cc1ccccc1)C(=O)O`, the inhibition is 0.5% (active). For the compound `C[C@]12CCC(=O)C=C1CC[C@@H]1[C@@H]2C(=O)C[C@@]2(C)[C@H]1CC[C@]2(O)C(=O)CO`, the inhibition is 4.5% (active).

`COc1cc2nc(N(C)CCCNC(=O)C3CCCO3)nc(N)c2cc1OC` (stereo unspecified): the inhibition was 1.1% (active). Consider `C1CCC(N=C(NC23CC4CC(CC(C4)C2)C3)N2CCOCC2)CC1`, for which the inhibition was -2.2%. As for `OC(CN1CCC(Cc2ccc(F)cc2)CC1)c1ccc(Cl)cc1` (stereo unspecified), the inhibition is 7.6% (active). In the case of `C[C@]12C=CC(=O)C=C1CC[C@@H]1C2=CC[C@]2(C)[C@@H](C(=O)CN3CCN(c4cc(N5CCCC5)nc(N5CCCC5)n4)CC3)CC[C@@H]12` it was -5.3%.

As for `N[C@H]1CONC1=O`, the inhibition was -12.9%. Consider `C=CCN1CCc2cc(O)c(O)cc2C(c2ccccc2)C1` (stereo unspecified), for which the inhibition is 18% (active).

Turning to `CCCCCC(O)CCCC(=O)O` (stereo unspecified), the inhibition was 1.1% (active).

As for `CC(C)NCC(O)COc1ccc(CCOCC2CC2)cc1` (stereo unspecified), the inhibition was -0.5%. In the case of `CC(C)(C)c1ccc(/C=C/C(=O)Nc2ccc3c(c2)OCCO3)cc1` it was -1.6%. As for `COc1cc(NS(C)(=O)=O)ccc1Nc1c2ccccc2nc2ccccc12`, the inhibition was 42.7% (active).

As for `NNc1nncc2ccccc12`, the inhibition is 26.1% (active). Turning to `CC(=O)SC1CC2=CC(=O)CC[C@]2(C)C2CC[C@@]3(C)C(CC[C@@]34CCC(=O)O4)C12` (stereo partly specified), the inhibition is -4.3%. Turning to `NC(Cc1cccc(-c2ccccc2CP(=O)(O)O)c1)C(=O)O` (stereo unspecified), the inhibition is -2%.

In the case of `NC(CCCP(=O)(O)O)C(=O)O` (stereo unspecified), the inhibition was 0%. For the compound `N[C@@H](CCC(=O)N[C@H](CSN=O)C(=O)NCC(=O)O)C(=O)O`, the inhibition is -4.8%. Next, `CN(C)CCCO[C@@H]1[C@H]2OC(C)(C)O[C@H]2O[C@@H]1C(O)CO` (stereo partly specified): 1.3% (active). Regarding `CC(C)(Oc1ccc(CCNC(=O)c2ccc(Cl)cc2)cc1)C(=O)O`, the inhibition is -3.3%. Regarding `CCN(CC)CCCCCCCCOC(=O)c1cc(OC)c(OC)c(OC)c1`, the inhibition is 6.2% (active). Consider `CC(=O)[C@]1(O)Cc2c(O)c3c(c(O)c2[C@@H](O[C@H]2C[C@H](N)[C@H](O)[C@H](C)O2)C1)C(=O)c1ccccc1C3=O`, for which the inhibition was -0.7%. For `CN1Cc2sccc2C(c2ccc(O)c(O)c2)C1` (stereo unspecified), the inhibition was 23.4% (active).

`CCCN(CCC)CCc1cccc2c1CC(=O)N2`: the inhibition was 1.5% (active).

With `N[C@H](C(=O)O)[C@H](O)C(=O)O`, the inhibition was 0.9% (active). As to `NC1=NCC2c3ccccc3Cc3ccccc3N12` (stereo unspecified), the inhibition was 1.4% (active). In the case of `CCO/C([O-])=N/c1c[n+](N2CCOCC2)no1`, the inhibition is -1.5%.

With `CC(C)COC(=O)OCN1C(=O)CN(CCN2CC(=O)N(COC(=O)OCC(C)C)C(=O)C2)CC1=O`, the inhibition is 2.6% (active). With `O=C1CC2(CCCC2)CC(=O)N1CCCCN1CCN(c2ncccn2)CC1`, the inhibition was 1.2% (active). For `CNC1(C)C2CCC(C2)C1(C)C` (stereo unspecified), the inhibition is -2%. Take `COc1cc([C@@H]2c3cc4c(cc3[C@H](O)C3COC(=O)[C@@H]32)OCO4)cc(OC)c1OC` (stereo partly specified): the inhibition is 1.1% (active).

Regarding `C[C@@H](O)[C@H]1C(=O)N2C(C(=O)O)=C(SCCN=CN)C[C@H]12`, the inhibition was -5.2%.

Consider `CN1C2CCC1CC(OC(c1ccccc1)c1ccccc1)C2` (stereo unspecified), for which the inhibition is -10.1%. `CNC[C@H](O)c1cccc(O)c1`: the inhibition was -3.5%. Turning to `CC(=O)[C@@]1(O)CC[C@H]2[C@@H]3CCC4=CC(=O)CC[C@]4(C)[C@H]3CC[C@@]21C`, the inhibition is -1%. For the compound `Oc1cc2c(cc1O)CN(C(=S)NCCc1ccc(Cl)cc1)CCC2`, the inhibition is 25.5% (active).

Take `OCC1O[C@H](O)C(Cl)C(O)C1O` (stereo partly specified): the inhibition is 4.9% (active). Consider `O=C1C2C=CC=CC2=NC(=S)N1CCN1CCC(=C(c2ccc(F)cc2)c2ccc(F)cc2)CC1` (stereo unspecified), for which the inhibition was 4.4% (active).

With `O=c1[nH]c(=O)c2nc3ccccc3nc2[nH]1`, the inhibition is 8% (active).

In the case of `CN(C)CCCN1c2ccccc2Sc2ccccc21`, the inhibition is 46.3% (active). Take `COC(=O)Nc1nc2ccc(C(=O)c3cccs3)cc2[nH]1`: the inhibition was -0.8%.

`Cc1cc(NC2CCCCC2)nc(-n2nc(C)cc2C)n1`: the inhibition is 1.1% (active). As to `O=C(Nc1ccncc1)c1cc([N+](=O)[O-])ccc1Cl`, the inhibition was -4.2%. Take `N[C@@H](CC(=O)O)C(=O)O`: the inhibition is 4.2% (active).

`O=C1CCC(c2ccc(-n3ccnc3)cc2)=NN1`: the inhibition was 6.6% (active). `CC(=O)N[C@@H](CS)C(=O)O`: the inhibition is 1.8% (active).

As for `Cc1cccc(C)c1NC(=O)C(C)N` (stereo unspecified), the inhibition was 8% (active). Next, `NS(=O)(=O)c1cc2c(cc1Cl)NC(C1CC3C=CC1C3)NS2(=O)=O` (stereo unspecified): -0.4%; `NC(=O)c1ncn([C@@H]2O[C@H](CO)[C@@H](O)[C@H]2O)c1O`: -0.4%. On to `CN(C)C(=O)n1nnnc1Cc1ccc(-c2ccccc2)cc1`, for which the inhibition is 5.2% (active). For the compound `O=c1[nH]c2cc([N+](=O)[O-])c([N+](=O)[O-])cc2[nH]c1=O`, the inhibition is 2.2% (active).

As to `O=C(O)CNC(=O)C(CS)Cc1ccccc1` (stereo unspecified), the inhibition is -1.4%. As to `Nc1ncnc2nc(-c3ccc(N4CCOCC4)nc3)cc(-c3cccc(Br)c3)c12`, the inhibition was 10% (active). `CNCC(O)c1ccc(O)c(O)c1` (stereo unspecified): the inhibition was 2.8% (active). Turning to `CN1CCN(c2nc3cc(C(F)(F)F)ccc3n3cccc23)CC1`, the inhibition is 6.5% (active).
